PubChem BioAssay (NCATS)
Results filed as inconclusive are left out. The source made the active and inactive calls. Calls come from the whole dose curve; as a rule, active = well fitted curve in the direction sought with a large enough effect; inconclusive = small, poorly fitted or top-dose-only effect, or another doubt; inactive = no such curve, though single readings can be large; an effect the other way counts as inactive or inconclusive.

How the values were obtained:
[1] = Quantitative High-Throughput drug screen in 47 multiple myeloma cell lines against the NCATS MIPE library collection: JJN3_DSMZ cell viability assay (AID 1918966; note: nearly all actives have a fitted effect of over 50% in size; note: potency is the fitted concentration of half-maximal effect)
Outline: (§1)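 CellTiter-Glo luminescence (ATP) after 48 h compound exposure, 37C/5% CO2; 500 cells/well; MIPE 4.0 approved/investigational drugs pinned in; DMSO = 100%, media only = 0% viability.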

[2] = Quantitative High-Throughput drug screen in 47 multiple myeloma cell lines against the NCATS MIPE library collection: H1112_PLB cell viability assay (AID 1918967; note: nearly all actives have a fitted effect of over 30% in size)
Outline: as §1

[3] = Quantitative High-Throughput drug screen in 47 multiple myeloma cell lines against the NCATS MIPE library collection: Karpas25_ECACC cell viability assay (AID 1918968; note: nearly all actives have a fitted effect of over 35% in size; note: potency is the fitted concentration of half-maximal effect)
Outline: as §1

[4] = Quantitative High-Throughput drug screen in 47 multiple myeloma cell lines against the NCATS MIPE library collection: KMS12BM_JCRB cell viability assay (AID 1918971); note: nearly all actives have a fitted effect of over 35% in size; note: potency is the fitted concentration of half-maximal effect
Outline: (§2)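 Approved and investigational drugs from MIPE 4.0 were added by pin tool to 500 cells per well. After 48 hours at 37C, ATP-based CellTiter-Glo luminescence indicated remaining viability.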

[5] = Quantitative High-Throughput drug screen in 47 multiple myeloma cell lines against the NCATS MIPE library collection: KMS20_JCRB cell viability assay (AID 1918973); note: nearly all actives have a fitted effect of over 45% in size; note: potency is the fitted concentration of half-maximal effect
Outline: as §1

[6] = Quantitative High-Throughput drug screen in 47 multiple myeloma cell lines against the NCATS MIPE library collection: NCIH929_DSMZ cell viability assay (AID 1918978); note: nearly all actives have a fitted effect of over 35% in size
Outline: (§3)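 Myeloma cells (500/well) treated with MIPE 4.0 compounds for 48 h at 37 °C, 5% CO2. Viability read as ATP via CellTiter-Glo luminescence after 5 min at RT; DMSO-only wells = 100%, media-only = 0% viability.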

[7] = Quantitative High-Throughput drug screen in 47 multiple myeloma cell lines against the NCATS MIPE library collection: OCIMY1_PLB cell viability assay (AID 1918979); note: nearly all actives have a fitted effect of over 35% in size; note: potency is the fitted concentration of half-maximal effect
Outline: as §3

[8] = Quantitative High-Throughput drug screen in 47 multiple myeloma cell lines against the NCATS MIPE library collection: MM1S_ATCC cell viability assay (AID 1918980); note: nearly all actives have a fitted effect of over 45% in size; note: potency is the fitted concentration of half-maximal effect
Outline: as §3

[9] = Quantitative High-Throughput drug screen in 47 multiple myeloma cell lines against the NCATS MIPE library collection: MM1R_ATCC cell viability assay (AID 1918981); note: nearly all actives have a fitted effect of over 35% in size; note: potency is the fitted concentration of half-maximal effect
Outline: as §3

[10] = Quantitative High-Throughput drug screen in 47 multiple myeloma cell lines against the NCATS MIPE library collection: LP1_DSMZ cell viability assay (AID 1918982); note: nearly all actives have a fitted effect of over 35% in size; note: potency is the fitted concentration of half-maximal effect
Outline: as §3

[11] = Quantitative High-Throughput drug screen in 47 multiple myeloma cell lines against the NCATS MIPE library collection: KMS28PE_JCRB cell viability assay (AID 1918983); note: nearly all actives have a fitted effect of over 35% in size; note: potency is the fitted concentration of half-maximal effect
Outline: as §3

[12] = Quantitative High-Throughput drug screen in 47 multiple myeloma cell lines against the NCATS MIPE library collection: KMS34_JCRB cell viability assay (AID 1918985); note: nearly all actives have a fitted effect of over 40% in size; note: potency is the fitted concentration of half-maximal effect
Outline: as §3

[13] = Quantitative High-Throughput drug screen in 47 multiple myeloma cell lines against the NCATS MIPE library collection: KMS12PE_JCRB cell viability assay (AID 1918972); note: nearly all actives have a fitted effect of over 30% in size; note: potency is the fitted concentration of half-maximal effect
Outline: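 Myeloma cells (500 per well) were exposed to MIPE 4.0 compounds by pin transfer and incubated 48 hours at 37C, 5% CO2. Viability was read as ATP by CellTiter-Glo luminescence, normalised to DMSO (100%) and media-only (0%) wells.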

[14] = Quantitative High-Throughput drug screen in 47 multiple myeloma cell lines against the NCATS MIPE library collection: KMS27_JCRB cell viability assay (AID 1918970); settings: KMS27 myeloma cells, CellTiter-Glo ATP viability, 48 h; viability (% of DMSO): at 45.8 µM (top of the series); note: nearly all actives have a fitted effect of over 30% in size
Outline: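 ATP-based viability (CellTiter-Glo luminescence) is measured in cells treated 48 h with approved and investigational drugs at 37 °C. Controls are DMSO-only wells for full viability and media-only wells for none.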

[15] = Quantitative High-Throughput drug screen in 47 multiple myeloma cell lines against the NCATS MIPE library collection: KMS26_JCRB cell viability assay (AID 1918975); note: nearly all actives have a fitted effect of over 45% in size; note: potency is the fitted concentration of half-maximal effect
Outline: as §2

[16] = Quantitative High-Throughput drug screen in 47 multiple myeloma cell lines against the NCATS MIPE library collection: MOLP8_DSMZ cell viability assay (AID 1918977); note: nearly all actives have a fitted effect of over 45% in size
Outline: as §3

[17] = Quantitative High-Throughput drug screen in 47 multiple myeloma cell lines against the NCATS MIPE library collection: KMS21BM_JCRB cell viability assay (AID 1918974); settings: ATP luminescence, 48 h; viability: at 45.8 µM (top of the series)
Outline: as §1

[18] = Quantitative High-Throughput drug screen in 47 multiple myeloma cell lines against the NCATS MIPE library collection: L363_DSMZ cell viability assay (AID 1918984); note: nearly all actives have a fitted effect of over 40% in size
Outline: as §3

[19] = Quantitative High-Throughput drug screen in 47 multiple myeloma cell lines against the NCATS MIPE library collection: MMM1_PLB cell viability assay (AID 1918976)
Outline: as §3

Measured: Potency

COc1ccc2cc([S+]([O-])Cc3ncc(C)c(OC)c3C)nc2c1
active: [3] 16.6 µM
not listed: [13] | [14] | [15] | [16] | [17] | [18] | [19]
inactive: all other assays above

O=C(Nc1ccc(Oc2ccnc3[nH]ccc23)c(F)c1)c1cccn(-c2ccc(F)cc2)c1=O
inactive: [13] | [5] | [7] | [8] | [10]
active: [1] 20.9 µM | [9] 10.5 µM

CC(=O)OC[C@@H]1O[C@@H](n2ccc(=O)[nH]c2=O)[C@H](OC(C)=O)[C@H]1OC(C)=O
not listed: [3] | [5] | [17] | [18] | [19]
inactive: all other assays above

CCCCCCCCCCCCCCCC(=O)OC[C@@H](NC(=O)C(Cl)Cl)[C@H](O)c1ccc([N+](=O)[O-])cc1
inactive: [2] | [4] | [13] | [5] | [17] | [15] | [16] | [11] | [18] | [12]

CC1(C)O[C@@H]2C[C@H]3[C@@H]4CCC5=CC(=O)C=C[C@]5(C)[C@@H]4[C@@H](O)C[C@]3(C)[C@]2(C(=O)CO)O1
active: [3] 0.148 µM | [5] 6.62 µM | [8] 0.296 µM | [10] 0.0166 µM
inactive: [2] | [4] | [13] | [15] | [7] | [9] | [11]

COc1ccc(Nc2nccc(NCCO)n2)cc1
inactive: [2] | [3] | [14] | [15] | [6] | [18]

C[C@H](NC(=O)Cc1cc(F)cc(F)c1)C(=O)N[C@H](C(=O)OC(C)(C)C)c1ccccc1
active: [4] 4.69 µM
inactive: [2] | [13] | [15] | [6] | [7] | [8] | [9] | [10] | [11] | [18]

CC(C)c1cc(C(C)C)c(CC(=O)NS(=O)(=O)Oc2c(C(C)C)cccc2C(C)C)c(C(C)C)c1
inactive: [2] | [8]
active: [4] 16.6 µM | [13] 6.62 µM | [15] 26.4 µM | [19] 33.2 µM | [7] 20.9 µM | [10] 20.9 µM | [11] 23.5 µM | [12] 18.7 µM

C=C[C@@H]1CN2CCC1C[C@H]2[C@H](O)c1ccnc2ccc(OC)cc12 (stereo partly specified)
inactive: [2] | [14] | [4] | [16] | [6] | [7] | [9] | [10] | [11] | [18]
